# Target: Serine/threonine-protein kinase B-raf (Homo sapiens) (UniProt P15056)
# Settings: at 0.1 µM
# 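Note: mean percent inhibition of BRAF kinase activity, from the GSK PKIS kinase inhibitor screening set.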
# Sequence of Serine/threonine-protein kinase B-raf (Homo sapiens) (P15056 whole entry): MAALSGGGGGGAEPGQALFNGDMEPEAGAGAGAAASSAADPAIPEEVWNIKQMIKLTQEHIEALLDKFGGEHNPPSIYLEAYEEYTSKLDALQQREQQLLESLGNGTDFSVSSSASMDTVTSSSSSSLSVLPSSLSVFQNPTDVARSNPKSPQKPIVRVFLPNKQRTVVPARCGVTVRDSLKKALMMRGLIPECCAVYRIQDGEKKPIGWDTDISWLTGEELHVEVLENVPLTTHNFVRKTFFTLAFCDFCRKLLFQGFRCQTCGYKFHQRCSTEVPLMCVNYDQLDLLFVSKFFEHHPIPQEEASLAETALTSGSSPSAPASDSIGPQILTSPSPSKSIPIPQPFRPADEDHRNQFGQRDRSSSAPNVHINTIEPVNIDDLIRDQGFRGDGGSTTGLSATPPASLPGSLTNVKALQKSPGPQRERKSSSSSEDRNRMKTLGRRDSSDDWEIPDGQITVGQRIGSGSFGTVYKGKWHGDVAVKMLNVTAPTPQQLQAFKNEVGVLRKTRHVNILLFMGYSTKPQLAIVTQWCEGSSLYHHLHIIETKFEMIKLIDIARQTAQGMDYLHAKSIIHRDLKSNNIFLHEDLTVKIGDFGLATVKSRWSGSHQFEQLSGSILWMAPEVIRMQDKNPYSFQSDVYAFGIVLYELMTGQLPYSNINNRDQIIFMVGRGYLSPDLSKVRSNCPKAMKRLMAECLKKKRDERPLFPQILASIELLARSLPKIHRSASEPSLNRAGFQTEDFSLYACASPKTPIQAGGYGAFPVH
row,Structure (SMILES),inhibition [%]
1,Fc1ccc(-c2nn3ccccc3c2-c2ccncc2)cc1,2.84
2,NS(=O)(=O)c1ccc(N/N=C2\C(=O)Nc3ccc4ncccc4c32)cc1,15
3,CCc1nn2ncccc2c1-c1ccnc(NC2CC2)n1,2.93
4,O=C(Nc1n[nH]c2cc(-c3ccc(F)cc3)ccc12)C1CC1,4.3
5,CCCN1CCC(c2ccc(Nc3nc(Nc4cc(F)ccc4C(N)=O)c4cc[nH]c4n3)c(OC)c2)CC1,9.61
6,CCCN(CCS(C)(=O)=O)Cc1ccc(-c2ccc3ncnc(Nc4ccc(OCc5cccc(F)c5)c(Cl)c4)c3c2)o1,3.07
7,CC(C)COC(=O)c1ccc2c(c1)/C(=C/Nc1ccc(S(N)(=O)=O)cc1)C(=O)N2,2.66
8,NS(=O)(=O)c1ccc(Nc2ncc(-c3ccccc3)o2)cc1,5.82
9,Cc1ccc(O)cc1Nc1ccnc2cc(-c3ccccn3)ccc12,9.05
10,COc1cc2ncn(-c3cc(OCc4ccccc4C(F)(F)F)c(C(=O)N(C)C)s3)c2cc1OC,-0.22
11,COc1ccc(-c2nn3ncccc3c2-c2ccnc(Nc3ccc4c(c3)OCCO4)n2)cc1,2.67
12,COc1cccc(-n2ncc3c(N/N=C/c4ccc(F)cc4)ncnc32)c1,7.43
13,COc1cc(Nc2nccc(Nc3ccc4c(C)n[nH]c4c3)n2)cc(OC)c1OC,1.16
14,COc1ccc(-c2cc3c(N)ncnc3o2)cc1,-1.18
15,Nc1ncc(-c2cccc(S(N)(=O)=O)c2)c2scc(-c3ccc(F)c(Cl)c3)c12,6.39
16,COC(=O)c1sc(-n2cnc3cc(OC)c(OC)cc32)cc1OCc1ccccc1C(F)(F)F,6.09
17,Clc1ccc(-c2nn3ncccc3c2-c2ccnc(Nc3ccccc3)n2)cc1,2.69

row,Structure (SMILES),inhibition [%]
1,CC(=O)NCc1cccc(C#Cc2cncnc2Nc2ccc(OCc3cccc(F)c3)c(Cl)c2)c1,1.06
2,COc1cc2c(cc1Nc1nc(Nc3ccsc3C(N)=O)c3cc[nH]c3n1)N(C(=O)CN(C)C)CCC2(C)C,6.5
3,Cc1cccc(Nc2ncc(-c3ccccc3)o2)c1,2.32
4,CCn1c(-c2nonc2N)nc2cnc(Oc3cccc(NC(=O)c4ccc(N(C)C)cc4)c3)cc21,1.95
5,COc1ccc(-c2oc3ncnc(N)c3c2-c2ccc(NC(=O)Nc3cc(C(F)(F)F)ccc3F)cc2)cc1,6.96
6,COc1cc(/C=N/Nc2ncnc3[nH]ncc23)ccc1O,5.39
7,Fc1cccc(COc2ccc(Nc3ncnc4sc(-c5ccco5)cc34)cc2Cl)c1,6.56
8,CN1CCC(n2cnc(-c3ccc(F)cc3)c2-c2ccnc(Nc3ccccc3)n2)CC1,3.78
9,CNC(=O)c1cccc(C#Cc2cncnc2Nc2ccc(OCc3cccc(F)c3)c(Cl)c2)c1,0.05
10,CCOc1ccc2c(-c3ccnc(Nc4cccc(C(F)(F)F)c4)n3)cnn2n1,3.46
11,CCN1CCC(CC(=O)Nc2n[nH]c3nnc(-c4cccc(F)c4F)cc23)CC1,3.25
12,FC(F)(F)c1cccc(-c2nn3ncccc3c2-c2ccnc(Nc3ccc4c(c3)OCCO4)n2)c1,2.88
13,CN(C)CCOc1ccc(-c2nc(-c3ccncc3)c(-c3ccc4c(c3)CC/C4=N\O)[nH]2)cc1,63.5
14,Cc1cccc2c1NC(=O)/C2=N\Nc1ccc(S(N)(=O)=O)cc1,3.47
15,COc1cccc(-c2c[nH]c3c(N/N=C/c4ccncc4)ncnc23)c1,3.1
16,COc1ccc(-c2cc(-c3c[nH]nc3-c3ccccn3)ccn2)cc1,7.54
